Assay [1] can be described thus: qHTS assay to identify small molecule antagonists of the thyroid receptor (TR) signaling pathway - cell viability counter screen (AID 743064). Also: nearly all actives have a fitted effect of over 50% in size. Also: potency is read from the fitted curve at half-maximal effect. The essentials: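 CellTiter-Fluor readout, 30 min at 37 °C/5% CO2, following 23.5 h incubation of GH3.TRE-Luc cells with test compound and 1 nM T3 (final).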
The nature of assay [2]: qHTS assay to identify small molecule antagonists of the thyroid receptor (TR) signaling pathway (AID 743065). Also: nearly all actives have a fitted effect of over 55% in size. Also: potency is read from the fitted curve at half-maximal effect. The method in brief: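 Antagonism measured as loss of luciferase signal in GH3 cells stably carrying a TRE-luciferase reporter, co-treated with compound and T3 (1 nM final) for 23.5 h at 37 C. Viability was read in the same well by CellTiter-Fluor.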
(In general: qHTS replaces the single test concentration by a dilution series.)

Assay [3] has as its system thyroid hormone receptor (rat, GH3 cells). Briefly: qHTS assay to identify small molecule agonists of the thyroid receptor (TR) signaling pathway (AID 743066; calls by dose curve).
Assay [4] is described as follows: qHTS assay to identify small molecule antagonists of the estrogen receptor alpha (ER-alpha) signaling pathway - cell viability counter screen (AID 743074; calls by dose curve;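 also: HEK293 cells carrying ER-alpha-UAS-bla reporter stimulated with 17beta-estradiol; nearly all actives have a fitted effect of over 45% in size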).
The target of another assay is Aromatase (Homo sapiens) (UniProt P11511). Briefly: qHTS assay to identify aromatase inhibitors (AID 743083). Also: nearly all actives have a fitted effect of over 55% in size. Also: potency is read from the fitted curve at half-maximal effect.
Chain of Aromatase (Homo sapiens) (P11511 whole entry, looked up): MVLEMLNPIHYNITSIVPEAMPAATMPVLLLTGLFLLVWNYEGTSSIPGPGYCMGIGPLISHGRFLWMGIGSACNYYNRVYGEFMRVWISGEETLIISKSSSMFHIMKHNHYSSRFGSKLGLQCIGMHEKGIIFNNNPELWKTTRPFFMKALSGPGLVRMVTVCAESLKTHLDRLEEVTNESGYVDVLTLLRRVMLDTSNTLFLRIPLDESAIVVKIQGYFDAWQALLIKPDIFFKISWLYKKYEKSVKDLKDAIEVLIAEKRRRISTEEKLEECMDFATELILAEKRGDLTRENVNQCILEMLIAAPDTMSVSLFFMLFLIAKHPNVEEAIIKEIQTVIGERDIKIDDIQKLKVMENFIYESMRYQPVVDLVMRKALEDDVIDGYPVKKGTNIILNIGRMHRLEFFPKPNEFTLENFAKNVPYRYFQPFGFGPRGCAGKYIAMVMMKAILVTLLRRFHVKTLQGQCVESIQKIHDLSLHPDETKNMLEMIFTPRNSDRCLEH
The nature of assay [5]: qHTS assay to identify small molecule antagonists of the estrogen receptor alpha (ER-alpha) signaling pathway using the BG1 cell line - cell viability counter screen (AID 743081).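 Also: compound given together with 17beta-estradiol as the ER stimulus; series mostly up to about 70 µM; nearly all actives have a fitted effect of over 45% in size.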

Inconclusive results are not listed. Calls of active or inactive are those of the source. Unless noted, calls follow the shape of the dose curve; as a rule, active = well fitted curve in the direction sought with a large enough effect in the repeat runs; inconclusive = weak or mixed curves; inactive = no such curve, though single readings can be large; an effect the other way counts as inactive or inconclusive. Starred links: 1 amine or outer side, 2 acyl side, 3 side chain; linkers in the order of their positions; H or OH if unused. Positions of bridges follow the written chain, without caps; N, C: chain ends. Non-standard residues stand in square brackets, D forms with d. Residues, ends and D or L forms follow the SMILES beside them. *: point of attachment. X5 = NC1=N[C@@H]([C@H](N[*:1])C(=O)[*:2])C[C@H](O)N1; ΔAla(Z-3-ureido) = NC(=O)N/C=C(\N)C(=O)O; β3hOrn = NCCC[C@H](N)CC(=O)*; Dap = NC[C@H](N)C(=O)O

Consider `CCN(CC)CCOCCOC(=O)C(CC)(CC)c1ccccc1`, for which the Potency in assay [1] is 26.6 µM (active); in assay [2], 23.7 µM (active). Moreover, the Potency result (in assay [3]; in assay [4]; with Aromatase (Homo sapiens)) was “inactive” throughout.
Regarding `OC[C@@H](O)C(O)[C@H](O)CO`, the Potency result (in assay [1]; in assay [2]; in assay [3]; in assay [4]; in assay [5]; with Aromatase (Homo sapiens)) was “inactive” in each case.
In the case of `NCCC[C@H](N)CC(=O)N[C@H]1CNC(=O)[C@H]([C@H]2C[C@H](O)NC(N)=N2)NC(=O)/C(=C/NC(N)=O)NC(=O)[C@H](CO)NC(=O)[C@H](CO)NC1=O` (β3hOrn-[Dap]SS[ΔAla(Z-3-ureido)][X5]; lactam 1-C), the Potency entry (in assay [1]; in assay [2]; in assay [3]; in assay [4]; in assay [5]; with Aromatase (Homo sapiens)) was “inactive” each time.
Regarding `CS(=O)(=O)OCCCNCCCOS(C)(=O)=O`, the Potency result (in assay [1]; in assay [2]; in assay [3]; in assay [4]; with Aromatase (Homo sapiens)) was “inactive” each time.
Regarding `O=C1CCC(=O)N1CO`, the Potency result (in assay [1]; in assay [2]; in assay [3]; in assay [4]; in assay [5]; with Aromatase (Homo sapiens)) was “inactive” throughout.
Take `CCCOc1ccc2nc(NC(=O)OC)sc2c1`: the Potency was 10.6 µM (active) in assay [1] and 2.37 µM (active) in assay [2]. In addition, the Potency result (in assay [3]; in assay [4]; in assay [5]; with Aromatase (Homo sapiens)) was “inactive” in each case.
As to `Cc1ccc(S(=O)(=O)NC(=O)N[C@@H](C)Cc2ccccc2)cc1`, the Potency result (in assay [1]; in assay [2]; in assay [3]; in assay [4]; in assay [5]; with Aromatase (Homo sapiens)) was “inactive” in each case.
`O=C(NNCNNC(=O)c1ccncc1)c1ccncc1`: the Potency entry (in assay [1]; in assay [2]; in assay [3]; in assay [4]; in assay [5]; with Aromatase (Homo sapiens)) was “inactive” in each case.
Regarding `CCOC(=O)[C@H](CCc1ccccc1)N[C@H]1CCCN2CCC[C@@H](C(=O)O)N2C1=O`, the Potency entry (in assay [1]; in assay [2]; in assay [3]; in assay [4]; in assay [5]; in the assay with Aromatase (Homo sapiens)) was “inactive” in each case.
Turning to `NNc1nnc(Cc2ccncc2)c2ccccc12`, the Potency result in assay [1], in assay [3] and in assay [4] was “inactive” in each case. The values for the Potency (in assay [2]; with Aromatase (Homo sapiens)) were 4.73 µM (active) and 13.3 µM (active), respectively.
On to `CN[C@@H]1[C@@H](O)[C@@H](O[C@@H]2[C@@H](O)[C@H](OC3OC(CN)=CCC3N)[C@@H](N)C[C@H]2N)OC[C@]1(C)O` (stereo partly specified), for which the Potency result (in assay [1]; in assay [2]; in assay [3]; in assay [4]; in assay [5]; with Aromatase (Homo sapiens)) was “inactive” throughout.
Regarding `COc1c(O[C@@H]2O[C@H](CO)[C@@H](O)[C@H](O)[C@H]2O)cc2c(c1OC)-c1ccc(SC)c(=O)cc1[C@@H](NC(C)=O)CC2`, the Potency entry (in assay [1]; in assay [2]; in assay [3]; in assay [4]; in assay [5]; in the assay with Aromatase (Homo sapiens)) was “inactive” each time.
As for `CCCc1nc(C(C)(C)O)c(C(=O)OCc2oc(=O)oc2C)n1Cc1ccc(-c2ccccc2-c2nn[nH]n2)cc1`, the Potency result (in assay [1]; in assay [2]; in assay [3]; in assay [4]; in assay [5]; in the assay with Aromatase (Homo sapiens)) was “inactive” throughout.
With `CC(=O)N[C@@H]([C@@H](O)[C@H](O)[C@H](O)CO)[C@@H](O)CC(=O)C(=O)O`, the Potency result (in assay [1]; in assay [2]; in assay [3]; in assay [4]; in assay [5]; in the assay with Aromatase (Homo sapiens)) was “inactive” each time.
For the molecule `CN(CCO)CC(O)Cn1cnc2c1c(=O)n(C)c(=O)n2C` (stereo unspecified) (tested in a mixture with another compound), the Potency entry (in assay [1]; in assay [2]; in assay [3]; in assay [4]; in assay [5]; with Aromatase (Homo sapiens)) was “inactive” each time.
Take `CC(=O)Nc1ccc(OC(=O)c2ccccc2O)cc1`: the Potency result (in assay [1]; in assay [2]; in assay [3]; in assay [4]; in assay [5]; with Aromatase (Homo sapiens)) was “inactive” throughout.
Regarding `COc1ccc(-c2noc(CC(=O)O)c2-c2ccc(OC)cc2)cc1`, the Potency entry (in assay [1]; in assay [2]; in assay [3]; in assay [4]; in assay [5]; in the assay with Aromatase (Homo sapiens)) was “inactive” throughout.
In the case of `CS(=O)(=O)c1ccc(C2=C(c3ccccc3)C(=O)OC2)cc1`, the Potency result (in assay [1]; in assay [2]; in assay [3]; in assay [4]; in assay [5]; with Aromatase (Homo sapiens)) was “inactive” in each case.
As for `c1ccc2c(c1)Sc1ccccc1N2CCN1CCCC1`, the Potency is 11.9 µM (active) in assay [1] and 29.8 µM (active) in assay [2]. Also, the Potency entry (in assay [3]; in assay [4]; in the assay with Aromatase (Homo sapiens)) was “inactive” in each case.
As for `COc1ccc(CC2c3cc(OC)c(OC)cc3CC[N+]2(C)CCC(=O)OCCCCCOC(=O)CC[N+]2(C)CCc3cc(OC)c(OC)cc3C2Cc2ccc(OC)c(OC)c2)cc1OC` (stereo unspecified), the Potency entry (in assay [1]; in assay [2]; in assay [3]; in assay [4]; in assay [5]; with Aromatase (Homo sapiens)) was “inactive” each time.

The values are drawn from PubChem BioAssay (Tox21).
